Results from PubChem BioAssay (Tox21).
Records with an inconclusive call do not appear. Active and inactive are the calls of the source. Unless noted, the call rests on the fitted dose curve; in most records, active means well fitted curve in the direction sought with a large enough effect in the repeat runs; inconclusive means weak or mixed curves; inactive means no such curve, though single readings can be large; an effect the other way counts as inactive or inconclusive.

How the values were obtained:
[1] = qHTS assay to identify small molecule agonists of the sonic hedgehog signaling (Shh) pathway (AID 1259368; calls by dose curve;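 further: NIH/3T3-derived 3T3Gli1-Luc cells carrying a stable Gli1-driven firefly luciferase reporter; series mostly up to about 92 µM; nearly all actives have a fitted effect of over 15% in size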)
Outline: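 Luminescence was read after 30 min at room temperature with luciferase reagent. Before that, 3T3Gli1-Luc cells (NIH/3T3 clone, stable Gli1-Luc reporter; 2,000/well) were exposed to compounds for 24 hr at 37C, 5% CO2, compounds being added 4 hr post-plating.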

[2] = qHTS assay to identify small molecule antagonists of the sonic hedgehog signaling (Shh) pathway (AID 1259369; calls by dose curve; further: nearly all actives have a fitted effect of over 45% in size; further: potency means the concentration at half of the fitted maximal effect)
Outline: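 Antagonist mode: compound added to 3T3 Gli1-Luc cells followed by conditioned-medium stimulation, 24 h at 37 C, 5% CO2. Inhibition taken as loss of Gli1-driven luciferase luminescence.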

[3] = molecular target: Estrogen receptor beta (Homo sapiens) (UniProt Q92731); assay: qHTS assay to identify small molecule antagonists of the estrogen receptor beta (ER-beta) signaling pathway (AID 1259378; active means well fitted inhibition curve with a large enough effect in the signal ratio in the repeat runs, not every such curve was filed as active; the % refers to the signal ratio)
Chain of Estrogen receptor beta (Homo sapiens) (Q92731 whole entry, looked up): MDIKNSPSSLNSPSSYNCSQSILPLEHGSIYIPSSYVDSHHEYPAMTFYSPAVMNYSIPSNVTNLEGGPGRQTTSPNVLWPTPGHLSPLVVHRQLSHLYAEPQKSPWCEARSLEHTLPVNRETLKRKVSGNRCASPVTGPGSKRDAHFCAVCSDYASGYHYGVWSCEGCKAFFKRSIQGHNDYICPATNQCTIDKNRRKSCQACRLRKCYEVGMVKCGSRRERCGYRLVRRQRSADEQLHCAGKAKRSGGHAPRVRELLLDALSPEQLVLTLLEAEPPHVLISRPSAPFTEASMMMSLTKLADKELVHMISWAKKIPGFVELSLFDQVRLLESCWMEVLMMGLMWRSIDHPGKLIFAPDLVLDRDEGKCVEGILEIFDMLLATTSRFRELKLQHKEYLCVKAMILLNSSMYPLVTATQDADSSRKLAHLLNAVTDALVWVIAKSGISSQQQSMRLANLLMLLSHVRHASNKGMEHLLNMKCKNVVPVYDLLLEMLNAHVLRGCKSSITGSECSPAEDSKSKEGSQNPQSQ
Outline: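 Antagonist mode: compounds added to beta-lactamase reporter HEK293T ER-beta-UAS cells stimulated with E2 (1nM final), 16 hr at 37C. LiveBLAzer B/G FRET substrate, 2 hours room temperature, fluorescence read-out.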

[4] = qHTS assay to identify small molecule agonists of the androgen receptor (AR) signaling pathway in the presence of an antagonist - cell viability counter screen (AID 1259379);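 further: MDA-kb2 human breast cancer cells carrying an MMTV luciferase reporter; series mostly up to about 92 µM; nearly all actives have a fitted effect of over 25% in size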
Outline: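 Cytotoxicity counter-screen run in the same wells as the nilutamide-challenged (3.0 µM final) AR agonist assay in MDA-kb2 cells. Compounds tested at 15 concentrations for 16 h, 37 °C without CO2; CellTiter-Fluor fluorescence read.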

[5] = qHTS assay to identify small molecule agonists of the estrogen receptor beta (ER-beta) signaling pathway - cell viability counter screen (AID 1259380); further: nearly all actives have a fitted effect of over 30% in size
Outline: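 Cell viability counter screen: CellTiter-Glo luminescence (30 min, room temperature) measured in the same wells as the beta-lactamase readout, after 16 hr compound exposure at 37C of ER-beta-bla HEK293T cells in 2% charcoal-stripped FBS medium.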

[6] = qHTS assay to identify small molecule antagonists of the estrogen receptor beta (ER-beta) signaling pathway - cell viability counter screen (AID 1259382);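 further: HEK293T cells carrying ER-beta-UAS-bla reporter stimulated with estradiol; series mostly up to about 92 µM; nearly all actives have a fitted effect of over 55% in size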
Outline: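 Cytotoxicity was measured in the same wells by CellTiter-Glo luminescence after 30 min at room temperature. Cells were ER-beta-bla HEK293T in charcoal-stripped serum, given compound together with 1 nM E2 and incubated 16 h at 37C.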

[7] = qHTS assay to identify small molecule agonists or antagonists of the thyroid stimulating hormone receptor (TSHR) signaling pathway - wild type cell line counter screen (AID 1259384; calls by dose curve)
Outline: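 Counter screen in untransfected Hek293: compounds (15-point titration, triplicate) plus phosphodiesterase inhibitor Ro20-1724 added after 18 h plating; 30 min RT. Intracellular cAMP via competitive d2/cryptate immunoassay, 1 h incubation.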

[8] = molecular target: Thyrotropin receptor (Homo sapiens) (UniProt P16473); assay: qHTS assay to identify small molecule antagonists of the thyroid stimulating hormone receptor (TSHR) signaling pathway (AID 1259385; calls by dose curve; further: nearly all actives have a fitted effect of over 20% in size)
Chain of Thyrotropin receptor (Homo sapiens) (P16473 whole entry, looked up): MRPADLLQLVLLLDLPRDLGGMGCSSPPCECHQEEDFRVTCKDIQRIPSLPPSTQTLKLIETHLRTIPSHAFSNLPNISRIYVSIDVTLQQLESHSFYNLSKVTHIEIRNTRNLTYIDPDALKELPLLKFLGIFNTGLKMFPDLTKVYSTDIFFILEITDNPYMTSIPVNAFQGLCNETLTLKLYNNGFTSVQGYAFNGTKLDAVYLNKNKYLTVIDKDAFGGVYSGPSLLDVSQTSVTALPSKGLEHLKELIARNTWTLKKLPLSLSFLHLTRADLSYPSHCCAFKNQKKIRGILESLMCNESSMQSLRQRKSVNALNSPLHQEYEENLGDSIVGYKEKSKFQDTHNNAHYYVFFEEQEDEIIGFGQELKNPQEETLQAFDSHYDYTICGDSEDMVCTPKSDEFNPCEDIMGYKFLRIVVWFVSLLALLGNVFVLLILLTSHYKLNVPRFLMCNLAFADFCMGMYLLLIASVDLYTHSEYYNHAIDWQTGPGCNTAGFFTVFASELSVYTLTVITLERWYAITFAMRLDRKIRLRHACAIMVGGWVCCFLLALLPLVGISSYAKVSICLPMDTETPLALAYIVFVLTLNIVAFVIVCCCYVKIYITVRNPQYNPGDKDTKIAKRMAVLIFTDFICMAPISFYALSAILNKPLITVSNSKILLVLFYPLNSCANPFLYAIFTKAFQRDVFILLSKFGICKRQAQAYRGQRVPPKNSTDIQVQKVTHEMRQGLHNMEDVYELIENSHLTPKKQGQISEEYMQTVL
Outline: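 Antagonist mode: compound-treated TSHR-expressing HEK293 cells were stimulated with 1.5 ng/mL TSH (final) in presence of Ro20-1724 for 30 min at RT. HTRF cAMP detection after 1 h; each compound tested at 15 concentrations, triplicate.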

[9] = qHTS assay to identify small molecule agonists of the estrogen receptor alpha (ER-alpha) signaling pathway in the presence of an antagonist - cell viability counter screen (AID 1259386); further: series mostly up to about 92 µM; nearly all actives have a fitted effect of over 30% in size
Outline: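 Compounds tested at 15 concentrations for 22 h at 37C alongside 10.0nM (final) ICI-182,780 antagonist, in VM7Luc4E2 cells grown in phenol red-free, charcoal-stripped medium. Viability read by CellTiter-Fluor fluorescence after 1 h reagent incubation.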

[10] = molecular target: Progesterone receptor (Homo sapiens) (UniProt P06401); assay: qHTS assay to identify small molecule agonists of the progesterone receptor (PR) signaling pathway (AID 1346784; calls by dose curve; further: nearly all actives have a fitted effect of over 30% in size)
Chain of Progesterone receptor (Homo sapiens) (P06401 whole entry, looked up): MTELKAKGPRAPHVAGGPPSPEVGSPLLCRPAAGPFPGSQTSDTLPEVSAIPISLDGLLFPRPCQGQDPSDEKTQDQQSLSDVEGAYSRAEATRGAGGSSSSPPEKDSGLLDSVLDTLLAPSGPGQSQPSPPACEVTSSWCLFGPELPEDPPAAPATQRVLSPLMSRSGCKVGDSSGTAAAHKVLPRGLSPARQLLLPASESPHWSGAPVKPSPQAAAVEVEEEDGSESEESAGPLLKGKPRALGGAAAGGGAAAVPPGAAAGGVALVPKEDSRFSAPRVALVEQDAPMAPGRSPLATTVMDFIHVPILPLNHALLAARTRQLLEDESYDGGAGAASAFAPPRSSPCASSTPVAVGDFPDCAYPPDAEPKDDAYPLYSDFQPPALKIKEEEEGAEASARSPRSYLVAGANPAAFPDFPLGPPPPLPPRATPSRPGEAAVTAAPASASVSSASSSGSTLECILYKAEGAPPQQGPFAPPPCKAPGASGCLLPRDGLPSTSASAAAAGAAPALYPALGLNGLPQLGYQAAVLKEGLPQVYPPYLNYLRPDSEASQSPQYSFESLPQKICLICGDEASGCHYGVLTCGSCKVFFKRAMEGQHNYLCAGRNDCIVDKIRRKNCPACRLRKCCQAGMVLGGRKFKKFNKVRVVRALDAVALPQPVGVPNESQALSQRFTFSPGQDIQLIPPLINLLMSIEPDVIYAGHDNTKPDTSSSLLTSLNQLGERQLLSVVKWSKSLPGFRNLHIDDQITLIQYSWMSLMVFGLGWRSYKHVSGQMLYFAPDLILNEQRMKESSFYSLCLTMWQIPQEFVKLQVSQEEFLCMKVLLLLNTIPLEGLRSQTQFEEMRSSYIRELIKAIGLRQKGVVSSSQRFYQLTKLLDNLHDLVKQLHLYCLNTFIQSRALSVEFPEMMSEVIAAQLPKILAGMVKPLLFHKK
Outline: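 The screen uses PR-UAS-bla HEK 293T cells in charcoal-stripped serum (2%). Compounds are applied for 16 hr at 37C after a 6 hr pre-incubation, and reporter activity is detected with a FRET beta-lactamase substrate after 2 hr at room temperature.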

[11] = molecular target: Progesterone receptor (Homo sapiens) (UniProt P06401); assay: qHTS assay to identify small molecule antagonists of the progesterone receptor (PR) signaling pathway (AID 1346795; active means well fitted inhibition curve with a large enough effect in the signal ratio in the repeat runs, not every such curve was filed as active; the % refers to the signal ratio)
Outline: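 After 6 hr plating at 37C in 2% stripped-serum medium, PR-UAS-bla HEK293T cells got compounds, then 1 nM R5020. Sixteen hours later, LiveBLAzer substrate was applied for 2 hr at room temperature and fluorescence was recorded.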

[12] = qHTS assay to identify small molecule antagonists of the progesterone receptor (PR) signaling pathway - cell viability counter screen (AID 1346798); further: series mostly up to about 92 µM; nearly all actives have a fitted effect of over 50% in size
Outline: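 Viability was determined by ATP-based luminescence (CellTiter-Glo) in PR-UAS-bla HEK293T cells cultured in 2% charcoal-stripped serum and incubated 16 hr with compounds under R5020 stimulation.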

[13] = qHTS assay to identify small molecule agonists of the progesterone receptor (PR) signaling pathway - cell viability counter screen (AID 1346799; calls by dose curve; further: nearly all actives have a fitted effect of over 45% in size)
Outline: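 Viability was scored by ATP luminescence (CellTiter-Glo, 30 min, room temperature) in the same wells used for the reporter readout, after 16 hr compound exposure of PR-UAS-bla HEK293T cells.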

[14] = qHTS assay to identify small molecule antagonists of the TGF-beta/Smad signaling pathway - cell viability counter screen (AID 1346824); further: nearly all actives have a fitted effect of over 50% in size
Outline: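 Cytotoxicity counter-screen run in the same wells as the beta-lactamase Smad reporter read: CellTiter-Glo luminescence after 30 min at room temperature. HEK 293T SBE-bla cells had 5 hr compound exposure at 37 C with TGF-beta1 (0.25 ng/mL stock).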

[15] = qHTS assay to identify small molecule agonists of the TGF-beta/Smad signaling pathway - cell viability counter screen (AID 1346829); further: top concentration of the series differs between compounds; nearly all actives have a fitted effect of over 45% in size
Outline: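 Cytotoxicity counter screen: CellTiter-Glo luminescence (30 min, room temperature) measured in the SBE-bla HEK 293T reporter wells after 5 hr compound treatment at 37 C and the 2 hr substrate step.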

[16] = qHTS assay to identify small molecule agonists of the TGF-beta/Smad signaling pathway (AID 1346859; active means well fitted activation curve with a large enough effect in the signal ratio in the repeat runs, not every such curve was filed as active; the % refers to the signal ratio; further: series mostly up to about 77 µM)
Outline: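 Dual-wavelength fluorescence (460/530 nm emission) quantified beta-lactamase expression under the Smad binding element in HEK 293T cells following 5 hr compound treatment at 37 C.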

[17] = molecular target: Thyrotropin-releasing hormone receptor (Homo sapiens) (UniProt P34981); assay: qHTS assay to identify small molecule antagonists of the thyrotropin-releasing hormone receptor (TRHR) signaling pathway (AID 1346877; active means well fitted inhibition curve with a large enough effect in the repeat runs, not every such curve was filed as active; further: series mostly up to about 51 µM)
Chain of Thyrotropin-releasing hormone receptor (Homo sapiens) (P34981 whole entry, looked up): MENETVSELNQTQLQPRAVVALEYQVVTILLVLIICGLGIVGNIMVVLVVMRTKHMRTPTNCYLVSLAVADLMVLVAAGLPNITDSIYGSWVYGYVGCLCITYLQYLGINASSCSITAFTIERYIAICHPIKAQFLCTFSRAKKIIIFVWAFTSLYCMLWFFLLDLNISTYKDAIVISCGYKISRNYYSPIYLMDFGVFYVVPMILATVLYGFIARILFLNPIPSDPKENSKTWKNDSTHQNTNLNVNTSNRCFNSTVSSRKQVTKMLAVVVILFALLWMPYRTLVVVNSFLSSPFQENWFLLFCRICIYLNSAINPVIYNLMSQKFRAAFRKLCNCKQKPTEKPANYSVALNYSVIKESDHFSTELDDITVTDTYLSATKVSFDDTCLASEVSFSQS
Outline: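 Antagonist mode: after a 5 min room-temperature compound exposure, cells were stimulated with 1 nM (final) TRH. Dye-loaded TRHR-HEK293 cells were used, and calcium-dependent fluorescence was followed for 3 min, with 15-point titrations run in triplicate.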

[18] = molecular target: Androgen receptor (Homo sapiens) (UniProt P10275); assay: qHTS assay to identify small molecule agonists of the androgen receptor (AR) signaling pathway in the presence of an antagonist (AID 1259381; calls by dose curve; further: nearly all actives have a fitted effect of over 15% in size)
Chain of Androgen receptor (Homo sapiens) (P10275 whole entry, looked up): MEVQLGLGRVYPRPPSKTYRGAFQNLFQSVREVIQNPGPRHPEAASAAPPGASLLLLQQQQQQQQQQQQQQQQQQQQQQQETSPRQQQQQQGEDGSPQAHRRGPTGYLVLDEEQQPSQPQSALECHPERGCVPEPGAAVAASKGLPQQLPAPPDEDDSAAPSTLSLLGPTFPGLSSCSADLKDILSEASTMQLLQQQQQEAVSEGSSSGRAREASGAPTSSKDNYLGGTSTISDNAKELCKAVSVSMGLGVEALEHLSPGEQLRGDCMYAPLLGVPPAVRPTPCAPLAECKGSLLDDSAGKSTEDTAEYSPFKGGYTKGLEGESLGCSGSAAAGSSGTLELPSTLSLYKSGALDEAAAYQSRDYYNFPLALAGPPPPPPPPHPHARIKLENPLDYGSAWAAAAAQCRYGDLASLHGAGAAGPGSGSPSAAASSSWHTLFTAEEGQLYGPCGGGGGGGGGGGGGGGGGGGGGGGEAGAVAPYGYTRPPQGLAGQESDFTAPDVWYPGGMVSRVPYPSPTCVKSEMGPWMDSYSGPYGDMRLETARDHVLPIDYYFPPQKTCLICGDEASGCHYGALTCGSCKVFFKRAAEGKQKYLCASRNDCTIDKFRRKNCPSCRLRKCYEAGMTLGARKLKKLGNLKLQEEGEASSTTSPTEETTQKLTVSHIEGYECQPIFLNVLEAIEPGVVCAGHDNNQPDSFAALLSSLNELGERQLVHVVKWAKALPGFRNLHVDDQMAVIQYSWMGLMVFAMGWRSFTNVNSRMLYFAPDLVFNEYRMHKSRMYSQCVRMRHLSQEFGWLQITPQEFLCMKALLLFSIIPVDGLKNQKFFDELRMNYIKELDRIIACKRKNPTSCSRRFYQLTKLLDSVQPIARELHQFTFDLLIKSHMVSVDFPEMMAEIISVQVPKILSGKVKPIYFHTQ
Outline: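 Agonist-mode confirmation run against 3.0 uM final nilutamide: compounds titrated at 15 concentrations onto MDA-kb2 MMTV-luciferase reporter cells. Luminescence measured with ONE-Glo following 16 hr incubation, 37C, 0% CO2.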

[19] = molecular target: Estrogen receptor beta (Homo sapiens) (UniProt Q92731); assay: qHTS assay to identify small molecule agonists of the estrogen receptor beta (ER-beta) signaling pathway (AID 1259377; active means well fitted activation curve with a large enough effect in the signal ratio in the repeat runs, not every such curve was filed as active; the % refers to the signal ratio)
Outline: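 Measured by fluorescence intensity from a B/G FRET beta-lactamase substrate (2 h, room temperature) in ER-beta-UAS-bla HEK293T cells treated with DMSO-dissolved compounds for 16 hr at 37C and 5% CO2.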

[20] = molecular target: Estrogen receptor (Homo sapiens) (UniProt P03372); assay: qHTS assay to identify small molecule agonists of the estrogen receptor alpha (ER-alpha) signaling pathway in the presence of an antagonist (AID 1259383; calls by dose curve; further: top concentration of the series differs between compounds; nearly all actives have a fitted effect of over 15% in size)
Chain of Estrogen receptor (Homo sapiens) (P03372 whole entry, looked up): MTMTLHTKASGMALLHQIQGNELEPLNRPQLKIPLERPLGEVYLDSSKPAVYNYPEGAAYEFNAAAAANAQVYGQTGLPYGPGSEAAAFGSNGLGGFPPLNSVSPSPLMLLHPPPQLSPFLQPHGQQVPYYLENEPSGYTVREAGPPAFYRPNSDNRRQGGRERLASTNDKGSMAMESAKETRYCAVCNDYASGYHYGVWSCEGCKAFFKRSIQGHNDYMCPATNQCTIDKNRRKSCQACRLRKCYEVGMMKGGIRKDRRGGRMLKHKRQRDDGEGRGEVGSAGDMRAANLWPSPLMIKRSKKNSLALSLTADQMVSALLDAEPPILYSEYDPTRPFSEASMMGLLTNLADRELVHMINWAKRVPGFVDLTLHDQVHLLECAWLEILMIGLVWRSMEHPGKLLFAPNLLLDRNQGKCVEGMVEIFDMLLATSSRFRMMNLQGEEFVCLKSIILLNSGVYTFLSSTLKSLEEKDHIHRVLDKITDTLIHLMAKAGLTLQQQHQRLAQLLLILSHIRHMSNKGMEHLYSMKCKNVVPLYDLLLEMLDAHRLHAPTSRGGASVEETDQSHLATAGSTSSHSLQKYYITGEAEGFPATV
Outline: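 Agonist-mode confirmation run in the presence of 10.0nM (final) ICI-182,780 antagonist. The reporter was ERE-driven luciferase in VM7Luc4E2 cells, grown in charcoal-stripped serum. Cells were exposed to 15-concentration compound series for 22hr, then ONE-Glo luminescence was read.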
On the % scale 0 is the no-effect control and ±100 the full control effect.

Cc1ccccc1Br
inactive: Potency [1] | Potency [2] | Potency [3] | Potency [4] | Potency [5] | Potency [6] | outcome [7] | Potency [8] | outcome [9] | Potency [10] | Potency [11] | Potency [12] | Potency [13] | outcome [14] | outcome [15] | outcome [16] | outcome [17]

NC1CCN(c2cccc(Cl)n2)CC1
active: Potency [2] 1330 nM
inactive: Potency [1] | Potency [3] | Potency [4] | Potency [5] | Potency [18] | Potency [6] | outcome [9] | Potency [10] | Potency [11] | Potency [12] | Potency [13] | outcome [15] | outcome [16] | outcome [17]

CN(C)N=Nc1ccccc1
inactive: Potency [1] | Potency [2] | outcome [19] | Potency [3] | Potency [4] | outcome [7] | Potency [8] | outcome [9] | Potency [10] | Potency [11] | Potency [12] | Potency [13] | outcome [14] | outcome [15] | outcome [16] | outcome [17]

CC(C)[C@H](N)C(=O)OCCOCn1cnc2c(=O)[nH]c(N)nc21
inactive: Potency [1] | Potency [2] | outcome [19] | Potency [4] | Potency [5] | Potency [6] | Potency [20] | outcome [7] | Potency [8] | outcome [9] | Potency [10] | Potency [11] | Potency [12] | Potency [13] | outcome [14] | outcome [15] | outcome [16] | outcome [17]

O=Cc1ccccc1[N+](=O)[O-]
inactive: Potency [1] | Potency [2] | outcome [19] | Potency [4] | Potency [5] | Potency [6] | Potency [20] | outcome [7] | Potency [8] | outcome [9] | Potency [10] | Potency [11] | Potency [12] | outcome [14] | outcome [15] | outcome [16]

COc1cc(C)cc(O)c1
inactive: Potency [1] | Potency [2] | outcome [19] | Potency [3] | Potency [4] | outcome [9] | Potency [10] | Potency [11] | Potency [12] | Potency [13] | outcome [14] | outcome [15] | outcome [16]

FC(F)(F)C(F)(F)C(F)(F)C(F)(F)C(F)(F)C(F)(F)C(F)(F)C(F)(F)C(F)(F)C(F)(F)F
inactive: activity change [1] -0.701% [at 8.39 µM, hits give high values] | activity change, negative = inhibition [2] -15.5% [at 8.39 µM] | activity, negative = inhibition [3] 3.92% [at 8.39 µM] | activity change, negative = cytotoxicity [4] 1.46% [at 8.39 µM] | activity change, negative = cytotoxicity [5] -0.929% [at 8.39 µM] | activity change, negative = cytotoxicity [6] -4.55% [at 8.39 µM] | cAMP activity change [7] 1.74% [at 8.39 µM] | activity change, negative = inhibition [8] -3.91% [at 8.39 µM] | activity change, negative = cytotoxicity [9] 4.74% [at 8.39 µM] | activation [10] 2.84% [at 8.39 µM] | activity change, negative = inhibition [11] 0.137% [at 8.39 µM] | activity change, negative = cytotoxicity [12] 3.97% [at 8.39 µM] | activity change, negative = cytotoxicity [13] 0% [at 8.39 µM] | viability change, negative = cytotoxic [14] -11.6% [at 6.97 µM] | activity change, negative = cytotoxicity [15] 13.6% [at 6.97 µM] | activation [16] 2.81% [at 6.97 µM] | activity, negative = inhibition [17] 0.552% [at 4.65 µM]

COc1cccc(OC)c1
inactive: Potency [1] | Potency [2] | Potency [3] | Potency [4] | Potency [5] | Potency [6] | outcome [7] | Potency [8] | outcome [9] | Potency [10] | Potency [11] | Potency [12] | Potency [13] | outcome [14] | outcome [15] | outcome [16] | outcome [17]
